High-throughput results from PubChem.
Only some compounds are listed: those with a hit (about 2.8% of all), similar ones and a draw of the others.
PAFAH1B2 FP inh: inhibitors of human PAFAH1B2 | P68402 | recombinant PAFAH1B2, FP-rhodamine activity probe, fluorescence polarization | inhibition, % at 3.39 µM | 1.2% of 340,000 active | AID 492953;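 active = inhibition above the mean of all tested compounds plus 3 SD, cut at about 24% in these data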;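 note: 0% = enzyme with DMSO and 100% = wells lacking PAFAH1B2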
PAFAH1B3 FP inh: blocks human PAF acetylhydrolase 1B catalytic subunit 3; Q15102; recombinant PAFAH1B3, FP-rhodamine probe, fluorescence polarization; inhibition, % at 3.39 µM; 0.28% of 340,000 active;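 active = inhibition above the screen-wide average of all tested compounds plus 3 SD, cut at about 25% in these data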;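 note: 0% = enzyme with DMSO only and 100% = wells lacking PAFAH1B3 protein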
PAFAH2 FP inh: PAFAH2 (human) inhibition; recombinant PAFAH2, FP-rhodamine activity probe, fluorescence polarization; 0.99% of 340,000 active; inhibition, % at 3.39 µM; Q99487;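 active = inhibition above the mean over all tested compounds plus 3 SD, cut at about 30% in these data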;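 note: inhibitors block probe labeling of enzyme so polarization drops; 0% = enzyme with DMSO and 100% = wells lacking PAFAH2 protein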
Fam108B counter: counter-screen for RBBP9 inhibitors: inhibitors of mouse Fam108B. 0.33% of 300,000 active. recombinant Fam108B, FP-Rh probe fluorescence polarization. inhibition, % at 9.51 µM. AID 1947;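 active = inhibition above the screen mean inhibition plus 3 SD, computed separately per campaign, cut at about 18% in these data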;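 note: inhibitors lower polarization as less probe binds the enzyme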
pPAFAH FP inh: inhibitors of human plasma PAF acetylhydrolase (pPAFAH). Q13093. recombinant pPAFAH, FP-rhodamine probe fluorescence polarization. inhibition, % at 3.39 µM. 1.5% of 330,000 active;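 active = inhibition above the mean inhibition across the screen plus 3 SD, cut at about 25% in these data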;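 note: inhibitors block binding of the rhodamine activity-based probe so polarization drops; 0% = enzyme with DMSO and 100% = wells lacking pPAFAH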
PME-1 inh: PME-1 (human) inhibition | AID 2130 | Q9Y570 | 0.53% of 320,000 active | recombinant PME-1, FP-Rh probe fluorescence polarization | inhibition, % at 5.9 µM;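 active = inhibition above the campaign mean of all compounds plus 3 SD, cut at about 26% in these data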;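 note: competitive labeling of PME-1 active site by serine hydrolase directed probe; 0% = PME-1 with DMSO and 100% = wells lacking PME-1 enzyme; inhibitors block probe labeling so polarization falls and inhibition rises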
Target sequence (Q9Y570 whole entry, looked up): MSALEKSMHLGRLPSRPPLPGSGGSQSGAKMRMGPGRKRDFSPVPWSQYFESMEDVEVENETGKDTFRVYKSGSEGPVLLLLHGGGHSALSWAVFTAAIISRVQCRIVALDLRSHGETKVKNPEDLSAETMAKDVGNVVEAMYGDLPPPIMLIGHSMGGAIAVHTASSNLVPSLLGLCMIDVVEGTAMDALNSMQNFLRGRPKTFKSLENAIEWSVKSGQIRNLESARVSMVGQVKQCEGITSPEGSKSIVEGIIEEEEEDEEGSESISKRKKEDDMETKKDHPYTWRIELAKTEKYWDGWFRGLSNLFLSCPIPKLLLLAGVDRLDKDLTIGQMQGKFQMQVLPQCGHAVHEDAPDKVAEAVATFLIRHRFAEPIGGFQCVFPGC
* hit, by the source's call; x = not tested or not shown.

SMILES	PAFAH1B2 FP inh	PAFAH1B3 FP inh	PAFAH2 FP inh	Fam108B counter	pPAFAH FP inh	PME-1 inh
Cc1cc(NC(=O)COC(=O)c2cccc(O)c2)no1	0.0	0.0	10.5	-1.6	1.1	3.7
CC1CN(S(=O)(=O)c2cccc(C(=O)N(CCc3ccccc3)Cc3ccccc3)c2)CC(C)O1 (centres undefined)	-0.6	-0.6	1.2	0.6	5.2	5.7
O=C(Cc1cccs1)Nc1nnc(Cc2ccccc2)s1	-1.3	-1.5	21.4	7.4	18.9	-5.0
Nc1nnc(CSCc2ccccc2)s1	3.9	1.6	5.0	5.9	7.6	-14.1
COc1ccc(CN=Cc2c(C(=O)O)[nH]c3ccccc23)cc1	-2.1	8.9	-2.0	-0.2	2.7	-4.0
Cc1ccc(-c2c(C(=O)N/N=C/c3c[nH]c4ccccc34)nnn2-c2nonc2N)cc1	2.5	-0.3	0.5	7.6	9.3	26.7*
O=C(Nc1c(C(=O)O)[nH]c2ccccc12)NC1CCCCC1	27.2*	-3.5	44.8*	5.4	10.8	1.4
CCC(C)NS(=O)(=O)c1ccc(S(=O)(=O)N(CC(=O)Nc2ccccc2)CC2CCCO2)cc1 (centres undefined)	-3.1	-5.2	-2.1	1.8	31.1*	2.6
CCc1ccc(S(=O)(=O)NCCc2csc(-c3ccccc3)n2)s1	39.0*	-1.6	-3.8	3.4	14.4	1.3
CCOc1ccc(CNC(=O)c2nnc(CS(=O)(=O)c3ccccc3)o2)cc1OC	5.2	-12.3	0.1	-3.2	4.0	1.3
Cc1c(NC(=O)COC(=O)C2CC3C=CC2C3)c(=O)n(-c2ccccc2)n1C (centres undefined)	1.3	12.4	-2.8	7.3	2.0	4.1
NC(=O)COC(=O)CC12CC3CC(CC(Br)(C3)C1)C2	26.5*	9.5	2.5	-0.1	5.6	3.6
COc1cc(S(=O)(=O)Nc2cccc(C)c2)ccc1NC(=O)c1ccncc1	1.4	-4.1	10.0	2.8	33.1*	7.8
CCOc1cccc2cc(C(N)=O)c(=N)oc12	1.0	3.6	5.6	x	x	x
Cc1ccc(-c2cc3ccccc3nc2N2CCOCC2)cc1	x	x	x	-2.2	26.3*	0.6
CNC[C@H]1Oc2ccc(NC(=O)Cc3cn(C)c4ccccc34)cc2CC(=O)N([C@@H](C)CO)C[C@H]1C	-1.6	15.8	-1.7	x	5.7	x
Cc1ccc(S(=O)(=O)N2CCN(C(=O)CSc3ncn[nH]3)CC2)c(C)c1	-5.7	1.8	4.7	2.2	0.3	-6.2
CCCC1=Nc2cc(C(=O)NCCCN3CCOCC3)ccc2Sc2ccccc21	4.4	5.3	-2.1	0.6	17.8	1.7
Cc1ccc2[nH]c3c(N4CCc5ccccc5C4)ncnc3c2c1	4.5	8.8	6.3	14.3	13.1	30.2*
N=C(N)c1ccc(N=Nc2c(O)ccc3c2[nH]c2ccccc23)cc1	31.3*	9.4	10.4	x	x	x
O=C(C[C@H]1C/C=C\CC[C@H](Cc2ccc(F)cc2)C(=O)O[C@@H](c2ccccc2)CNC1=O)N[C@@H](CO)Cc1ccccc1	25.2*	5.6	7.9	x	3.6	x
Cc1nc(Nc2ccccc2)sc1-c1ccccc1	6.9	4.8	1.7	1.3	27.0*	12.8
Cc1ccc(CN2CCC(n3nccc3NC(=O)CCOc3ccccc3)CC2)o1	1.6	3.5	3.9	-4.8	-0.2	-1.3
Cc1cc(Nc2ccccc2)nc(NCc2ccccc2)n1	-4.2	5.8	2.5	3.1	0.6	7.3
COc1ccc(CNC(=O)COC(=O)C2(C)CC2(Cl)Cl)cc1 (centres undefined)	-2.4	6.8	1.1	x	-0.2	x
SMILES	PAFAH1B2 FP inh	PAFAH1B3 FP inh	PAFAH2 FP inh	Fam108B counter	pPAFAH FP inh	PME-1 inh
N#Cc1c(N)[nH]c(=S)c(C#N)c1-c1ccccc1	8.8	2.4	11.3	-0.6	4.8	3.9
O=Nc1c(O)[nH]c2ccc(Cl)c(Cl)c12	27.5*	43.3*	31.3*	x	x	x
NC(=O)COC(=O)c1ccc2c(c1)S(=O)(=O)c1ccccc1C2=O	-1.5	-0.8	-9.9	1.2	1.9	3.1
N#Cc1c(NCc2ccccc2)ccnc1Cl	9.1	10.1	3.3	4.5	6.3	3.0
COc1ccc(N2Cc3ccccc3/C2=N\C(=O)Nc2ccccc2)cc1	0.8	-4.6	-6.1	-3.1	-3.7	6.0
CN(Cc1ccccc1)C(=O)COC(=O)C12CC3CC(CC(Br)(C3)C1)C2	42.0*	9.6	-17.5	x	1.7	x
